Measurements as given in publication PMC12136788.
Positions count from the first letter of the chain named. Whole data set: some 5,800 sequences, median “enrichment r” near 0.54, cut for the highest 2% near 16. For the sample, the highest values were picked, then their nearest neighbours and some sequences at random.

B1: chr2:112659350:112659462:+|CDS|ENSG00000144136|unk|FALSE|unique (ssRNA)
RNA: GGGAGUUCUACAGUCCGACGAUCCUUGCCAAGGUGGGAGAUUGCAUGGGAGACUCCGGUGACAAACCCUUAAGGCGCAAUAAUAGCUAUACUUCCUAUACCAUGGCAAUAUGUGGCAUGCCUCUGGAUUCAUUCCGUGCCAAACAACAGAGGAUUGAGCAUCA
B2: chr12:49763637:49763739:+|3pUTR|ENSG00000139644|msi1_unk|total|mutant (ssRNA)
RNA: GGGAGUUCUACAGUCCGACGAUCAUGUGUAUCAAGGUACAGCAUCGCCGGGUUCCCCUAAACUUGCCCUGUUUUUGUUUUUUCCGUUUGUUAUCCCCUUACUGAGCGGCCUCUACCCGGUGGCUGUGAUUAAAUGUCCCAAGCCAACAGAGGAUUGAGCAUCA
B3: chr20:17613772:17613873:-|3pUTR|ENSG00000125844|unk|total|mutant (ssRNA)
RNA: GGGAGUUCUACAGUCCGACGAUCAGCCCCGUGGGUGUGUGGGAGGCCGGGCGCUCUGGGGUCUGUCUGUCAGUGCAAUCGUUCCGUGUUUUUUCAGUGGGGCGGGGCGGGAAGCGGGUGGGACCGGGCAGCCAGUUCUCAAAGCAACAGAGGAUUGAGCAUCA
B4: chr4:48851844:48851957:+|CDS|ENSG00000109180|unk|FALSE|unique (ssRNA)
RNA: GGGAGUUCUACAGUCCGACGAUCAUAUGACUCAAGUGUGAGUGGUCAAUCAUCUUUUGUGACAUCCCCAGCAGCAGACAACAUAGAAAUGCUUCCUCAUUAUGAGCCAAUUCCAUUCAGUUCUUCUAUGAAUGAAUCUGCUCCCAACAGAGGAUUGAGCAUCA
B5: ENSG00000107863:be:win_2201|CDS|ENSG00000107863|bound_else_gene|NA|bound_elsewhere_windowed (ssRNA)
RNA: GGGAGUUCUACAGUCCGACGAUCCUGUCAUCCUAAGGGAAAAACCUCCAUCUGGACGCCAGACACCGCAGCCUUUAAGGCAUCAGUCUUACAUCUUGGCAGUAAAUGACCAGGAGACCGGGUCAGACACUACCUGCUGGCUGCCAACAGAGGAUUGAGCAUCA
B6: chr18:55226207:55226308:-|3pUTR|ENSG00000196628|unk|FALSE|unique (ssRNA)
RNA: GGGAGUUCUACAGUCCGACGAUCAUUUUUACAGCCACACAAUUCUUGGCAUGUAUUAAGAAAAAAAAAAAUCCCUGUUCAAGUAGUUUUUCCACCUAUCAGCACUGAGUAAAUGCCAUAAAUCCAUUGAAAUGGUCUAAAUGUCAACAGAGGAUUGAGCAUCA
B7: chr16:21655520:21655610:+|3pUTR|ENSG00000197006|msi1_unk|total|mutant (ssRNA)
RNA: GGGAGUUCUACAGUCCGACGAUCUCUGUGUUCACAAUUACGUGAAGGGAGGACCCUUGGGGACCGCCAUUCUAAAUAUCAUGCCGGAAUUUAAAAAGCCAAAAUACUAAUUAUUUCUUUGCCGUGUGUAAAGGAAUGUUUUUACAACAGAGGAUUGAGCAUCA
B8: ENSG00000151612:stop:overlap|stop_codon|ENSG00000151612|stop_codon|NA|stop_codon (ssRNA)
RNA: GGGAGUUCUACAGUCCGACGAUCCAGGCCUGUUGGAGAAGGAAGCCAGCAGUGAGGGGGAUUGCAAAGUAGAGAGAGGUUGGUAGAACUGUGGACUGUGAAGAGAUCGAGAAUAGCACAGUUAACUAGGCAUUUGCCUUCGGCCAACAGAGGAUUGAGCAUCA
B9: ENSG00000136451:be:win_551|CDS|ENSG00000136451|bound_else_gene|NA|bound_elsewhere_windowed (ssRNA)
RNA: GGGAGUUCUACAGUCCGACGAUCGAGAUGUGUACCAUCUCAAUCGACACAAGCUCUCCCAUUCAGAUGAGAAACCCUUUGAGUGUCCUAUUUGUAAUCAGCGCUUCAAGAGGAAGGACCGGAUGACUUACCAUGUGAGGUCUCCAACAGAGGAUUGAGCAUCA
B10: chr6:134965076:134965177:-|3pUTR|ENSG00000112339|unk|total|mutant (ssRNA)
RNA: GGGAGUUCUACAGUCCGACGAUCAAAGGAACAAUGUGCAAUUGAUAUGUUUUCCGAUGAGAGAGAAAAAUUAAAGCUAAAAUCCGCUGCAAAGAAGUAUUAAUAAUCACCUCUGCAAAAAUUCUAAGUUGCCAACUGGCAAAGCAACAGAGGAUUGAGCAUCA
B11: ENSG00000070961:be:win_4601|3pUTR|ENSG00000070961|bound_else_gene|NA|bound_elsewhere_windowed (ssRNA)
RNA: GGGAGUUCUACAGUCCGACGAUCUCAGACUAUCAAACUACAAGAGAACCUUAGUCUUUUUUGUUUUUGUCUAAACAUGUUAGUUUAGUGAUGUCUUGGUGAACUGUGAGUGAACUGUAUUGAUUUUUCUAAUCUUUAGAGACCCAACAGAGGAUUGAGCAUCA
B12: chr7:111727939:111728040:-|3pUTR|ENSG00000128512|unk|FALSE|unique (ssRNA)
RNA: GGGAGUUCUACAGUCCGACGAUCAAGUGGUAAAUAGUGAUAAAGACUCCUUUUGUACCUUUUUAUGUUCACUUUUUUUUAUAUAGUUUAAUCUUAAAACCAAUACGAUAUUGUCAAACGAUACAAUGUGUGACAAUGUUGUAUCAACAGAGGAUUGAGCAUCA
B13: chr7:111727939:111728040:-|3pUTR|ENSG00000128512|unk|total|mutant (ssRNA)
RNA: B12 RNA with U34C, A35C, U83C, A84C
B14: chr19:811491:811550:+|3pUTR|ENSG00000011304|msi1_unk|FALSE|overlapping (ssRNA)
RNA: GGGAGUUCUACAGUCCGACGAUCUAGCAAUAUUUCCAGUUGACCAAAUAUUCUAAUCUUUUUUCAUUUAUAUGCAAAAGAAAUAGUUUUAAGUAACUUUUUAUAGCAAGAUGAUACAAUGGUAUGAGUGUAAUCUAAACUUCCCAACAGAGGAUUGAGCAUCA
B15: ENSG00000070961:be:win_4651|3pUTR|ENSG00000070961|bound_else_gene|NA|bound_elsewhere_windowed (ssRNA)
RNA: GGGAGUUCUACAGUCCGACGAUCACAUGUUAGUUUAGUGAUGUCUUGGUGAACUGUGAGUGAACUGUAUUGAUUUUUCUAAUCUUUAGAGACCUUCACACAGCAUGAGGGCUGUUGGCAUUUUGAAAAAGGUUAAUAAGUAGACAACAGAGGAUUGAGCAUCA
B16: ENSG00000070961:be:win_4701|3pUTR|ENSG00000070961|bound_else_gene|NA|bound_elsewhere_windowed (ssRNA)
RNA: GGGAGUUCUACAGUCCGACGAUCUUUUCUAAUCUUUAGAGACCUUCACACAGCAUGAGGGCUGUUGGCAUUUUGAAAAAGGUUAAUAAGUAGAAGCAUACAUGUUUUCCUUUUGUUUUUGAAACUUGUUUGUAAACAUAAAUACAACAGAGGAUUGAGCAUCA
B17: chr10:110135209:110135310:+|3pUTR|ENSG00000148700|msi1|total|mutant (ssRNA)
RNA: GGGAGUUCUACAGUCCGACGAUCCUCUCUAUUGGAAGAUUUUUUUAAUGUUCUACAUCAUUUAUGUUGUAUUACAAUGUAUGCCGAAACCGUAACCUGUGAACUAUGCUUUUCCAUAACUUUUUAAAAAUAUAUAUAUCUAAACAACAGAGGAUUGAGCAUCA
B18: chr18:3457781:3457936:+|CDS|ENSG00000177426|unk|total|mutant (ssRNA)
RNA: GGGAGUUCUACAGUCCGACGAUCCAACACUCCUCCCCCUACUCCACCGGACCUCAACCAGGACUUCAGUGGAUUUCAGCUUCCCGUGGAUGUUGCACUCAAACGGGCUGCAGAGAUGGAGCUUCAGGCAAAACUUACAGCUUACAACAGAGGAUUGAGCAUCA
B19: chr8:88032264:88032379:-|3pUTR|ENSG00000156103|unk|FALSE|bound_elsewhere (ssRNA)
RNA: GGGAGUUCUACAGUCCGACGAUCACUCCUUAUAAUGUUGCGUCAUUAAAGGUCAAGGGGUCAUGCUAUUAAUCUCAUUGCUAUAGACCAUUAACAUGACUGAACUUUUCCACAAAGUACUUAUGUUUACAAUGCUAUAACCCUCAACAGAGGAUUGAGCAUCA
B20: ENSG00000150457:stop:overlap|stop_codon|ENSG00000150457|stop_codon|NA|stop_codon (ssRNA)
RNA: GGGAGUUCUACAGUCCGACGAUCCAGAUUUAGAAAGCUCUGAUCUGGUGGAUCAGACUGAAGGCUGCCAGCCUGUGUACGUGUAGAUGGGGGCCAGGCACCCCCACCACUCGCUGCCUCCCAGGUCAGGGUCCCGGAGCCGGUCAACAGAGGAUUGAGCAUCA
B21: chr11:118657315:118658441:-|three_prime_utr|ENSG00000118094|control|control|control (ssRNA)
RNA: GGGAGUUCUACAGUCCGACGAUCCCUCCCAGCCUGUCCUCAGAGCGAAGUGGAGGGCAGGGUCACGACCUGGAGGUCAUGGGUAGGGGCCUAGCUCCCUCCUGGAACCUUGAAUAGGGUGGAAAUCCUGCUCUGGAGGGAAGACAACAGAGGAUUGAGCAUCA
B22: chr1:156742365:156742464:-|3pUTR|ENSG00000143321|msi1_unk|total|mutant (ssRNA)
RNA: GGGAGUUCUACAGUCCGACGAUCAUUUCUGAGGUGCACUGGGAGGCUCCCCUUCUAUUUGGGGCUUGAUGACUUUCUUUUUGCCGCUGGGGCUUUGAUGUUCCUUCCAGUGUCAUUUCUCAUCCACAUACCCUGACCUGGCCCCAACAGAGGAUUGAGCAUCA

target: MSI1 full-length (mouse, UniProt Q61474 1-362); test: nsRBNS (natural sequence RNA bind-n-seq); RBNS binding buffer (assumed for nsRBNS): 25 mM Tris pH 7.5, 150 mM KCl, 3 mM MgCl2, 0.01% Triton X-100, 500 ug/ml BSA, 20 U/ml SUPERase-In, 4 C; UNK is unkempt and MSI1 is Musashi-1; names of the RNAs are library labels; protein concentration not given here; high values mean tight binding
Sequence (Q61474 whole entry): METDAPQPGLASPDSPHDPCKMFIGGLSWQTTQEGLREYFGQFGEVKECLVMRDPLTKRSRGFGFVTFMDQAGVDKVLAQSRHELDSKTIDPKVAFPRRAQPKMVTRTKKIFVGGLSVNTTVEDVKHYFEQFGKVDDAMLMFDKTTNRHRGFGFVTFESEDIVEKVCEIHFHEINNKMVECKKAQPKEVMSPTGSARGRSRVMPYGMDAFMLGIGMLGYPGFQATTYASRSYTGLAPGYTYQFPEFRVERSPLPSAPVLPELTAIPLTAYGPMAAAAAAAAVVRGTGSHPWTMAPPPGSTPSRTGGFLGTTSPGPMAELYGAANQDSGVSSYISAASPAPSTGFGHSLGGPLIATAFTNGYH

Binder	binding signal
B1	0.737 enrichment R
B2	0.481 enrichment R
B3	0.811 enrichment R
B4	0.341 enrichment R
B5	0.283 enrichment R
B6	0.374 enrichment R
B7	0.282 enrichment R
B8	3.25 enrichment R
B9	0.307 enrichment R
B10	0.346 enrichment R
B11	3.69 enrichment R
B12	37.8 enrichment R
B13	3.05 enrichment R
B14	0.9 enrichment R
B15	28.3 enrichment R
B16	0.664 enrichment R
B17	7.3 enrichment R
B18	0.52 enrichment R
B19	0.72 enrichment R
B20	0.418 enrichment R
B21	0.327 enrichment R
B22	0.353 enrichment R
